From ChEMBL document CHEMBL2218924, “A broad activity screen in support of a chemogenomic map for kinase signalling research and drug discovery” (Biochem J, 2013)

Assays:
[1] = target: Tyrosine-protein kinase Fer (Homo sapiens) (UniProt P16591); conditions: at 10 µM
[2] = target: Tyrosine-protein kinase Fes/Fps (Homo sapiens) (UniProt P07332); conditions: at 1 µM
[3] = target: Tyrosine-protein kinase Fes/Fps (Homo sapiens) (UniProt P07332); conditions: at 10 µM
[4] = target: Tyrosine-protein kinase Fgr (Homo sapiens) (UniProt P09769); conditions: at 1 µM
[5] = target: Tyrosine-protein kinase Fgr (Homo sapiens) (UniProt P09769); conditions: at 10 µM
[6] = target: Vascular endothelial growth factor receptor 1 (Homo sapiens) (UniProt P17948); conditions: at 1 µM
[7] = target: Vascular endothelial growth factor receptor 1 (Homo sapiens) (UniProt P17948); conditions: at 10 µM
[8] = target: Receptor-type tyrosine-protein kinase FLT3 (Homo sapiens) (UniProt P36888); conditions: at 1 µM
[9] = target: Receptor-type tyrosine-protein kinase FLT3 (Homo sapiens) (UniProt P36888); conditions: at 10 µM
[10] = target: Vascular endothelial growth factor receptor 3 (Homo sapiens) (UniProt P35916); conditions: at 1 µM
Sequence of Vascular endothelial growth factor receptor 3 (Homo sapiens) (P35916 whole entry): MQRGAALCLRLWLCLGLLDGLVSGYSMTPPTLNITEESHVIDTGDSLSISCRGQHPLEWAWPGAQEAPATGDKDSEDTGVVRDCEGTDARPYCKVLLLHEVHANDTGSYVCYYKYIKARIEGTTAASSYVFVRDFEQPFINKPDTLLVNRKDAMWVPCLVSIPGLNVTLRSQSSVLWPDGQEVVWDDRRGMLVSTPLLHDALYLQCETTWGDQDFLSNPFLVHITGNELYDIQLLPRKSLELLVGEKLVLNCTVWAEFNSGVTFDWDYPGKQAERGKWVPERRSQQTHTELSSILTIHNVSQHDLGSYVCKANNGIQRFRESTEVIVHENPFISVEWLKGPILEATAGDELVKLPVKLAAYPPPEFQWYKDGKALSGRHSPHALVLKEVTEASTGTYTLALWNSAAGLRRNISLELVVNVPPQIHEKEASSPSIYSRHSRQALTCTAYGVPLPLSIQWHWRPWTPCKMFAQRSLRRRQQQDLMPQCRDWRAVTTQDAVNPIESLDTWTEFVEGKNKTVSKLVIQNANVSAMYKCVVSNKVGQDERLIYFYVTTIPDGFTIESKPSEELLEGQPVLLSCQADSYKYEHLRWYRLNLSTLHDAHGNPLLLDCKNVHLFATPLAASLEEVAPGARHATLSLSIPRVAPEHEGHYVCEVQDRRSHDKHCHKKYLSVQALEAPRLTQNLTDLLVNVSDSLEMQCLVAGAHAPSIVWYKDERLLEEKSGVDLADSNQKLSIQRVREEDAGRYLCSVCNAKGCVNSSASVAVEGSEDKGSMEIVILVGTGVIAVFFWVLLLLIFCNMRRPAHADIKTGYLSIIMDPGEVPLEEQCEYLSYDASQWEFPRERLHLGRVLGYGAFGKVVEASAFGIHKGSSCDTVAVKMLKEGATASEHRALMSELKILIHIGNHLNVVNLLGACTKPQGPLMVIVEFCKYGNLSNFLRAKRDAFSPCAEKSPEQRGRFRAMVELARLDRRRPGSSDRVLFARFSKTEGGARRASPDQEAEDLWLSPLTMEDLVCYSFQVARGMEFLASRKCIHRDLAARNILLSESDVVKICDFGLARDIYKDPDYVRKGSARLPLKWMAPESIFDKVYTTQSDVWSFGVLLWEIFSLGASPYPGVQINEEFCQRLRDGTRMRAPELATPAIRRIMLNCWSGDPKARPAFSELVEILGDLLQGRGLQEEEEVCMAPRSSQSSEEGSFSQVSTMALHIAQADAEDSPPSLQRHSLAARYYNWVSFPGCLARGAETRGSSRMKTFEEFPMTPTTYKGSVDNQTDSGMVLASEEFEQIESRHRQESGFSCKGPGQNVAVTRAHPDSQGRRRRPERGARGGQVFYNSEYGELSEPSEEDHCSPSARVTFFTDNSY

Sequence of Tyrosine-protein kinase Fgr (Homo sapiens) (P09769 2-529 limits assumed): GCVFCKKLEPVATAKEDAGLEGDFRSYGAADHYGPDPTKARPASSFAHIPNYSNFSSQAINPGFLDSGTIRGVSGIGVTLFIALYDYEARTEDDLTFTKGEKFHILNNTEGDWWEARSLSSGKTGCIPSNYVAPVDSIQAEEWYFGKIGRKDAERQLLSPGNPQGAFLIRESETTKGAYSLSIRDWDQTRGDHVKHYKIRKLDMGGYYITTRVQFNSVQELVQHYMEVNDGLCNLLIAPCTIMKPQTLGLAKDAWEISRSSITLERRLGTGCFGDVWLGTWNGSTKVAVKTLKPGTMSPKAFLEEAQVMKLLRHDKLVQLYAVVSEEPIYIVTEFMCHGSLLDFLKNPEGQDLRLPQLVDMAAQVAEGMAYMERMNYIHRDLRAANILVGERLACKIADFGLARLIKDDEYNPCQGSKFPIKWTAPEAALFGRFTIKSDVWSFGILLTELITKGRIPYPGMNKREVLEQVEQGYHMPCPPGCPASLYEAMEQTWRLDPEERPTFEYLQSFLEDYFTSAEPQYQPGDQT
Sequence of Receptor-type tyrosine-protein kinase FLT3 (Homo sapiens) (P36888 whole entry): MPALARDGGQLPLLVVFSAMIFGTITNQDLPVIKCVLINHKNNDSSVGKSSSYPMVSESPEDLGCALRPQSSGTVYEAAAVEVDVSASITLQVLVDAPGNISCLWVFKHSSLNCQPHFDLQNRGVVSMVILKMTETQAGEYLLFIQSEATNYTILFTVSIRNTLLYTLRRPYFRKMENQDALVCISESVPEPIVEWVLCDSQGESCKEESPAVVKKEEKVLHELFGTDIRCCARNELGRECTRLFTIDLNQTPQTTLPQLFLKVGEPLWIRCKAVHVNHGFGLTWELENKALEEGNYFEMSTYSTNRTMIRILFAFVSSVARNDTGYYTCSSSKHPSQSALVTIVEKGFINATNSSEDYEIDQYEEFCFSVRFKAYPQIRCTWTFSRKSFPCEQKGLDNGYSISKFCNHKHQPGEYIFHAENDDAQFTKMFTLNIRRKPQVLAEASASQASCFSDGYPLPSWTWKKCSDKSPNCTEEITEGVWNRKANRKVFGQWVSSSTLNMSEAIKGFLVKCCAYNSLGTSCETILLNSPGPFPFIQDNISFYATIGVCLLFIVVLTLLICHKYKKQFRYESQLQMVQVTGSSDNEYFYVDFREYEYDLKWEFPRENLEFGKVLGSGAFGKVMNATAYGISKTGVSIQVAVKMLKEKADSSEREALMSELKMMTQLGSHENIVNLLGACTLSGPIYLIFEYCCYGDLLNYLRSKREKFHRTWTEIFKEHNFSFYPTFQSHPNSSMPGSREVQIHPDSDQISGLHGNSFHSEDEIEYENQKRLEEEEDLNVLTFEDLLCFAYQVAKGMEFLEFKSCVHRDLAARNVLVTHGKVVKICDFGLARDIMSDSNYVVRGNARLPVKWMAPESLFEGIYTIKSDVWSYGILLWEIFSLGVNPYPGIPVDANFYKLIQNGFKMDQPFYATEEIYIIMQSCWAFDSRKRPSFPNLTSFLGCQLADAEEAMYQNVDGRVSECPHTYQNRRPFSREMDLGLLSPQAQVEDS
Sequence of Tyrosine-protein kinase Fes/Fps (Homo sapiens) (P07332 whole entry): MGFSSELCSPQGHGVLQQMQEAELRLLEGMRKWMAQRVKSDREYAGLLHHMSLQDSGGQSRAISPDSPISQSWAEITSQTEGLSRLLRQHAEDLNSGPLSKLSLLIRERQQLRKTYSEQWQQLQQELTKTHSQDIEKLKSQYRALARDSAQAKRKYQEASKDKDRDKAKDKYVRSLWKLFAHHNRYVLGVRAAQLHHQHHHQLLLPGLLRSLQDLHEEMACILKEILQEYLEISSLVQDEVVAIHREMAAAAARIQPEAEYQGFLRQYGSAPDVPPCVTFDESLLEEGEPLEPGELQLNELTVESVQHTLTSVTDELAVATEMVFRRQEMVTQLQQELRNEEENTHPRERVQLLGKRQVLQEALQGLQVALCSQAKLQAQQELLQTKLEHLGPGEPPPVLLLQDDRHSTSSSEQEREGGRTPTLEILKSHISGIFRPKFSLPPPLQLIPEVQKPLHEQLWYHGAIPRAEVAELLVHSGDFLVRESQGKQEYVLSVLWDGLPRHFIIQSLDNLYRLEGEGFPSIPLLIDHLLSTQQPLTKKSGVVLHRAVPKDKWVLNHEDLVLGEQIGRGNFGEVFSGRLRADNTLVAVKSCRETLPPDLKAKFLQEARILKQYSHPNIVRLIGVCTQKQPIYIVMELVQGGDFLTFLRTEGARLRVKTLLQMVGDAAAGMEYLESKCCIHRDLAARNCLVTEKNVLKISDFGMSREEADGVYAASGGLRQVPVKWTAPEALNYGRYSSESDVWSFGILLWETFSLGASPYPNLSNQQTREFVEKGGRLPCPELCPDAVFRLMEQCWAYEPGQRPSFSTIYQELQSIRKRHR
Sequence of Vascular endothelial growth factor receptor 1 (Homo sapiens) (P17948 whole entry): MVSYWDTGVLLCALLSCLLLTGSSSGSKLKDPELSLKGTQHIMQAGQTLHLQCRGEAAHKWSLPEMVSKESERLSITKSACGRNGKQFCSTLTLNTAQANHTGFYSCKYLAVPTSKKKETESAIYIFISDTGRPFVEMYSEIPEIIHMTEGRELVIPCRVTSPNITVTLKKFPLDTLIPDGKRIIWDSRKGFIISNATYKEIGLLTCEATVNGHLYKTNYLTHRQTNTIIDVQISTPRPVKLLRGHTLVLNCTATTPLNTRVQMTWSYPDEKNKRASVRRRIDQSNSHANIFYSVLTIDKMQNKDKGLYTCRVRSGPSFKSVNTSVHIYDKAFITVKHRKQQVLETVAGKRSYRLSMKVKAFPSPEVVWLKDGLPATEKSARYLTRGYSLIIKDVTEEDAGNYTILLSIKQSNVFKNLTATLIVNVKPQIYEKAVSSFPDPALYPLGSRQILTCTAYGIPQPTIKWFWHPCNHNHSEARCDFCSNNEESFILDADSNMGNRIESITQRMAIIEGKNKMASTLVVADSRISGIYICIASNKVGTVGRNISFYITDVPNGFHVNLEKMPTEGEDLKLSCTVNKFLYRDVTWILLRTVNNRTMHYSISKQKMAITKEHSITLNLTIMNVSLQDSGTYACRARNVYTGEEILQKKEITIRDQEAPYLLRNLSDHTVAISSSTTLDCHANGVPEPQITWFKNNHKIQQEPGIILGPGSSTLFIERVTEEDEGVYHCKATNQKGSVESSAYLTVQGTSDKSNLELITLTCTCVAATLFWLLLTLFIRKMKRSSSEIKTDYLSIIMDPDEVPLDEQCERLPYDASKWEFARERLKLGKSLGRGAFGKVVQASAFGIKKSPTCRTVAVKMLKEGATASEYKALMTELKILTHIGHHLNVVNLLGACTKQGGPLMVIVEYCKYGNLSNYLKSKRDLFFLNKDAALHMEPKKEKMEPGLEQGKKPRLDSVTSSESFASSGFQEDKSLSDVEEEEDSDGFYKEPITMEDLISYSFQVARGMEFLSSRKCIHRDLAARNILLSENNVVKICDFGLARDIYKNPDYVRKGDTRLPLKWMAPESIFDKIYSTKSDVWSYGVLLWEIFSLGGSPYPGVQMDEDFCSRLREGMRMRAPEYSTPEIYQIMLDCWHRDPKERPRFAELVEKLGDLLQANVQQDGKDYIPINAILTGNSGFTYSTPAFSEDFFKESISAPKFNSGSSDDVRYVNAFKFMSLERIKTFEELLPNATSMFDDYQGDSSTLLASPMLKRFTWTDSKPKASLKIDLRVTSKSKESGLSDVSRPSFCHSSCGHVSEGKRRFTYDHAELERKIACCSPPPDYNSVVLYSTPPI

COC(=O)[C@@]1(O)C[C@H]2O[C@]1(C)n1c3ccccc3c3c4c(c5c6ccccc6n2c5c31)C(=O)NC4
residual activity [1]: 0%
residual activity [2]: 7%
residual activity [3]: 1%
residual activity [4]: 3%
residual activity [5]: -1%
residual activity [6]: 0%
residual activity [7]: 0%
residual activity [8]: 0%
residual activity [9]: 1%
residual activity [10]: 0%

COc1ccc2c(c1)/C(=C/c1cnc[nH]1)C(=O)N2
residual activity [4]: 69%
residual activity [5]: 16%
residual activity [8]: 10%
residual activity [9]: 0%

CC(C)[C@H](CO)Nc1nc(Nc2cccc(Cl)c2)c2ncn(C(C)C)c2n1
residual activity [1]: 26%
residual activity [2]: 79%
residual activity [3]: 19%
residual activity [4]: 23%
residual activity [5]: 0%
residual activity [6]: 88%
residual activity [7]: 43%
residual activity [8]: 17%
residual activity [9]: 2%
residual activity [10]: 42%

CC(C)(C)c1cc(C=C(C#N)C#N)cc(Br)c1O
residual activity [1]: 107%
residual activity [2]: 125%
residual activity [3]: 98%
residual activity [4]: 113%
residual activity [5]: 96%
residual activity [6]: 102%
residual activity [7]: 82%
residual activity [10]: 96%

O=c1[nH]c2ccccc2n1C1CCN(Cc2ccc(-c3nc4cc5[nH]cnc5cc4nc3-c3ccccc3)cc2)CC1
residual activity [1]: 99%
residual activity [2]: 120%
residual activity [3]: 97%
residual activity [4]: 107%
residual activity [5]: 83%
residual activity [6]: 103%
residual activity [7]: 86%
residual activity [8]: 95%
residual activity [9]: 38%
residual activity [10]: 100%

CCn1cnc2c(Nc3cccc(Cl)c3)nc(N[C@@H]3CCCC[C@@H]3N)nc21
residual activity [1]: 39%
residual activity [2]: 55%
residual activity [3]: 9%
residual activity [4]: 18%
residual activity [5]: 3%
residual activity [6]: 63%
residual activity [7]: 15%
residual activity [8]: 18%
residual activity [9]: 1%
residual activity [10]: 50%

O=C1NC(=O)c2c1c1c3ccccc3n3c1c1c2c2ccccc2n1C1CCC3O1
residual activity [1]: 20%
residual activity [2]: 90%
residual activity [3]: 99%
residual activity [6]: 7%
residual activity [7]: 4%
residual activity [8]: 24%
residual activity [9]: 3%
residual activity [10]: 0%

C[S+]([O-])c1ccc(-c2nc(-c3ccc(F)cc3)c(-c3ccncc3)[nH]2)cc1 (configuration not stated)
residual activity [1]: 109%
residual activity [2]: 112%
residual activity [3]: 105%
residual activity [4]: 87%
residual activity [5]: 51%
residual activity [6]: 101%
residual activity [7]: 39%
residual activity [9]: 82%
residual activity [10]: 93%

CN[C@@H]1C[C@H]2O[C@@](C)([C@@H]1OC)n1c3ccccc3c3c4c(c5c6ccccc6n2c5c31)C(=O)NC4
residual activity [6]: 0%
residual activity [7]: -1%
residual activity [8]: -1%
residual activity [9]: -1%

COc1cc(OC)c(/C=C2\C(=O)Nc3ccccc32)c(OC)c1
residual activity [1]: 94%
residual activity [2]: 102%
residual activity [3]: 92%
residual activity [4]: 86%
residual activity [5]: 76%
residual activity [6]: 92%
residual activity [7]: 94%
residual activity [8]: 83%
residual activity [9]: 72%
residual activity [10]: 76%

N/C(=N\[N+](=O)[O-])N/N=C\c1ccc(-c2cccc([N+](=O)[O-])c2)o1
residual activity [6]: 86%
residual activity [7]: 72%
residual activity [8]: 73%
residual activity [9]: 48%
residual activity [10]: 58%

COc1ccc2c(c[n+](C)c3c4cc5c(cc4ccc23)OCO5)c1OC
residual activity [1]: 80%
residual activity [2]: 121%
residual activity [3]: 76%
residual activity [5]: 77%
residual activity [6]: 96%
residual activity [7]: 47%
residual activity [8]: 92%
residual activity [9]: 75%
residual activity [10]: 85%

O=[N+]([O-])/C=C/c1ccc2c(c1)OCO2
residual activity [1]: 98%
residual activity [2]: 113%
residual activity [3]: 77%
residual activity [4]: 90%
residual activity [5]: 92%
residual activity [6]: 97%
residual activity [7]: 91%
residual activity [8]: 95%
residual activity [9]: 69%
residual activity [10]: 88%

c1cc(-c2cnn3cc(-c4ccc(OCCN5CCCCC5)cc4)cnc23)ccn1
residual activity [2]: 87%
residual activity [3]: 31%
residual activity [4]: 28%
residual activity [5]: 2%
residual activity [6]: 0%
residual activity [7]: 0%
residual activity [8]: 0%
residual activity [9]: -1%
residual activity [10]: 1%

COc1cc2ncnc(Nc3ccc(OCc4ccccc4)cc3)c2cc1OC
residual activity [1]: 98%
residual activity [2]: 131%
residual activity [3]: 97%
residual activity [4]: 67%
residual activity [5]: 42%
residual activity [6]: 57%
residual activity [7]: 27%
residual activity [8]: 40%
residual activity [9]: 24%
residual activity [10]: 6%

CCc1nc(-c2ccc(OC)cc2)[nH]c1-c1ccncc1
residual activity [1]: 101%
residual activity [2]: 109%
residual activity [3]: 105%
residual activity [4]: 111%
residual activity [5]: 102%
residual activity [10]: 100%

O=C1Nc2ccc3ncsc3c2/C1=C/c1c[nH]cn1
residual activity [1]: 40%
residual activity [2]: 62%
residual activity [3]: 15%
residual activity [4]: 47%
residual activity [5]: 15%
residual activity [6]: 1%
residual activity [7]: 0%
residual activity [8]: 1%
residual activity [9]: 0%
residual activity [10]: 0%

O=C1c2ccccc2-c2nc3nnnn3nc21
residual activity [1]: 103%
residual activity [4]: 104%
residual activity [5]: 78%
residual activity [8]: 103%
residual activity [9]: 78%
